An excerpt weighted towards active compounds, which were near 2.4% of everything screened.
POLI inh – DNA polymerase iota (human) inhibition. Q9UNA4. Pol iota fluorescent replication assay, 10 min. Potency, µM (highest dose often 115 µM), inactives show at the top dose activity, negative = inhibition, actives largely listed as inhibitors. 390,000 tested, 1% active
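Pol iota at 10 nM preincubated 15 min with compounds at room temperature; reaction started with fluorescent substrate, 50 nM final. Fluorescence read kinetically at 0 and 10 min; buffer-only wells as negative control.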
POLB inh – inhibitors of human DNA polymerase beta. Potency, µM (series often up to 114 µM), for the others: top-dose activity change, negative = inhibition, actives largely listed as inhibitors. Pol beta primer extension/strand displacement, fluorescence kinetic. 340,000 tested, 1.3% active. AID 485314; further: on the % scale 0 is the no-effect control and ±100 the full control effect
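Homogeneous kinetic assay of primer extension and strand displacement by 10 nM Pol beta, preincubated 15 min at room temperature with compound before 50 nM substrate (final) was added. Read at 0 and 10 min; four-parameter Hill fit.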
Pol eta inh-1 – DNA polymerase eta (human) inhibition; AID 588591; Potency, µM (highest dose often 114 µM), inactives show at the highest dose activity change, negative = inhibition, hits mostly inhibitors; recombinant Pol eta, fluorescent DNA replication assay; 390,000 tested, 1.2% active; further: on the % scale 0 is the no-effect control and ±100 the full control effect
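Pol eta at 10 nM preincubated with compounds 15 min at room temperature; reaction started with fluorescent substrate (50 nM final) and read kinetically at 0 and 10 min.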
WRN helicase inh-1 – inhibitors of human WRN helicase. Q14191. WRN helicase unwinding, fluorescent forked duplex, kinetic. Potency, µM (highest dose often 114 µM), without a hit: at the top dose activity change, negative = inhibition, hits mostly inhibitors. 360,000 tested, 0.46% active. AID 651768; further: on the % scale 0 is the no-effect control and ±100 the full control effect; nearly all actives have a fitted effect of over 55% in size
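Fluorescence dequenching readout, ex 525 nm/em 598 nm, kinetic mode: forked duplex DNA (100 nM final) with adjacent fluorophore and quencher unwound by WRN (20 nM final) with 2 mM ATP. Compound preincubation 15 min, room temperature.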
Pol kappa inh-1 – inhibitors of human DNA polymerase kappa. 400,000 tested, 0.53% active. Q9UBT6. purified Pol kappa, fluorescent DNA synthesis assay, 10 min. Potency, µM (highest dose often 107 µM), for inactives: top-dose activity, negative = inhibition, actives largely listed as inhibitors; further: on the % scale 0 is the no-effect control and ±100 the full control effect
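Readout: fluorescence, taken kinetically at 0 and 10 min. Conditions: 10 nM Pol kappa, 15 min RT compound preincubation, 50 nM substrate final. Controls: enzyme-free buffer wells.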
FEN1 inh-1 – blocks human flap endonuclease 1 | P39748 | Recombinant FEN1 flap cleavage, fluorescence, 15 min | Potency, µM (doses to about 114 µM), for inactives: at the highest dose activity change, negative = inhibition, most hits filed as inhibitors | 390,000 tested, 0.35% active; further: on the % scale 0 is the no-effect control and ±100 the full control effect; nearly all actives have a fitted effect of over 65% in size
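Steps: FEN1 (10 nM) dispensed; compound added by pin tool; 15 min at room temperature; substrate added to 50 nM final; reads at 0 min and 15 min; data normalized and fitted (four-parameter Hill).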
Pol kappa inh-2 – confirmation of human DNA polymerase kappa inhibitors | shares compounds with Pol eta inh-1 | purified Pol-kappa, fluorescent strand-displacement substrate | Potency, µM, hits mostly inhibitors | 920 tested, 76% active | AID 720501
Pol eta inh-2 – confirmation of human DNA polymerase eta inhibitors | shares compounds with Pol eta inh-1 | Pol eta primer extension, TAMRA/BHQ fluorescence, 10 min | Potency, µM, hits mostly inhibitors | 2,600 tested, 64% active | AID 720502
FEN1 inh-2 – confirmation of human FEN1 inhibitors; FEN1 flap cleavage, TAMRA/BHQ2 fluorogenic DNA substrate; 880 tested, 79% active; Potency, µM, most hits filed as inhibitors; shares compounds with FEN1 inh-1; AID 720498; further: nearly all actives have a fitted effect of over 60% in size
WRN helicase inh-2 – confirmation of human WRN helicase inhibitors | shares compounds with WRN helicase inh-1 | WRN helicase DNA unwinding, fluorescence kinetic | Potency, µM (series often up to 57.1 µM), for inactives: at the top dose activity, negative = inhibition, usual class: inhibitors | 610 tested, 63% active; further: nearly all actives have a fitted effect of over 65% in size
TO displacement – counter-screen for WRN helicase inhibitors: DNA binding. shares compounds with WRN helicase inh-1. thiazole orange DNA binding displacement, fluorescence. Potency, µM (doses to about 57.1 µM), for the others: at the top dose activity change, negative = inhibition, actives largely listed as inhibitors. 610 tested, 10% active;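 further: drop in dye fluorescence marks compound binding to DNA; on the % scale 0 is the no-effect control and ±100 the full control effect; nearly all actives have a fitted effect of over 60% in size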
BLM helicase inh – BLM helicase inhibition, WRN selectivity check. 610 tested, 60% active. AID 720503. Recombinant BLM helicase DNA unwinding, red fluorescence. shares compounds with WRN helicase inh-1. Potency, µM (series often up to 57.1 µM), for the others: at the top dose activity change, negative = inhibition, usual class: inhibitors; further: nearly all actives have a fitted effect of over 60% in size
Active calls of the source: *; i = inactive; ? = inconclusive; nt = not tested or not shown; [ ] = another dose, or the depositor's remark. The call rests on the fitted dose curve; in most records, active means well fitted curve in the direction sought with a large enough effect; inconclusive means small, poorly fitted or top-dose-only effect, or another doubt; inactive means no such curve, though single readings can be large; an effect the other way counts as inactive or inconclusive. Potency means the concentration at half of the fitted maximal effect.

SMILES	POLI inh	POLB inh	Pol eta inh-1	WRN helicase inh-1	Pol kappa inh-1	FEN1 inh-1	Pol eta inh-2	FEN1 inh-2	others
COc1ccc(/C=C2\SC(=Nc3ccccc3)NC2=O)cc1	nt	0%	nt	nt	nt	nt	nt	nt
CC(C)(C)n1ncc2c(=O)n(Cc3ccccc3-c3ccccc3)cnc21	14%	nt	nt	nt	4%	0%	nt	nt
O=C1NC(=Nc2ccccc2Cl)S/C1=C\c1cc([N+](=O)[O-])ccc1O	35µM*	?	79µM*	-27%	?	?	nt	?	Pol kappa inh-2=?
Cc1nc(-c2ccc(S(=O)(=O)N3CCN(c4ccccc4F)CC3)cc2)co1	1%	?	-29%	nt	-2%[60.1 µM]	-21%	nt	nt
Cc1ccc(OCc2ccc(-c3nc(C#N)c(NCc4ccccc4Cl)o3)o2)cc1	45%	0%	-27%	nt	6%	-2%	nt	nt
CCc1ccc(S(=O)(=O)Nc2cc(SCC(=O)O)c(O)c3ccccc23)cc1	5.6µM*	?	50µM*	45µM*	?	?	?	60*
COc1cc(/C=C2\SC(=S)N(Nc3ncc(C(F)(F)F)cc3Cl)C2=O)ccc1O	14µM*	14µM*	?	32µM*	-34%	?	nt	nt	Pol kappa inh-2=?;WRN helicase inh-2=7.6µM*;TO displacement=-25%;BLM helicase inh=6.1µM*
CCCN1C(=O)/C(=C\C=C2\N(CC)c3ccccc3C2(C)C)SC1=S	?	-14%	?	4.2µM*	-16%	?	nt	nt	Pol kappa inh-2=53*;WRN helicase inh-2=14µM*;TO displacement=i;BLM helicase inh=11µM*
Cn1cnc([N+](=O)[O-])c1S(=O)(=O)Oc1cccc2ccccc12	?	nt	-5%	-88%	-15%	4%	nt	nt	WRN helicase inh-2=?;TO displacement=-7%;BLM helicase inh=?
CC(=O)NN1C(=O)/C(=C/c2ccc(Br)o2)SC1=S	2.5µM*	?	4µM*	50µM*	7.9µM*	40µM*	?	nt	WRN helicase inh-2=-20%;TO displacement=2%;BLM helicase inh=-20%
O=[N+]([O-])c1c(Nc2ccc(O)cc2)cc(Cl)c2nonc12	3.5µM*	-16%	50µM*	?	-5%	?	?	nt	WRN helicase inh-2=?;TO displacement=34µM*;BLM helicase inh=?
Oc1ccc(N=Nc2ccccc2-c2nn[nH]n2)c(O)c1	11%	32µM*	22µM*	-16%[11.6 µM]	16%	?	54*	38*
C/C(=N/NC(=O)c1cc2ccccc2cc1O)C1C(=O)c2ccccc2C1=O	32µM*	?	14µM*	45µM*	?	50µM*	?	60*	WRN helicase inh-2=15µM*;TO displacement=3.4µM*;BLM helicase inh=15µM*
COc1cc(NC(=O)CC2C(=O)N(c3cccc(C)c3)C(=O)N2Cc2cccs2)cc(OC)c1 (stereo unspecified)	2%	38%	-19%	nt	-8%	-17%	nt	nt
